Screening results (PubChem BioAssay)
Hits are enriched below; roughly 1.8% of the tested compounds scored in any of these assays.
Fam108B counter – blocks mouse Fam108B hydrolase in RBBP9 counter-screen; recombinant Fam108B, FP-Rh probe fluorescence polarization; inhibition, % at 9.51 µM; actives 0.33% (n = 300,000); AID 1947;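 active = inhibition above the screen mean inhibition plus 3 SD, computed separately per campaign, cut at about 18% in these data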;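 also: inhibitors lower polarization as less probe binds the enzyme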
LYPLA1 inh – counter-screen for PME1 inhibitors: inhibitors of human LYPLA1; O75608; recombinant LYPLA1, FP-Rh probe fluorescence polarization; inhibition, % at 5.9 µM; actives 0.16% (n = 320,000);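 active = inhibition above the mean of all tested compounds plus 3 SD, set per campaign, cut at about 14% in these data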;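 also: inhibitors block serine hydrolase probe labeling of LYPLA1 so polarization falls; 0% = enzyme with DMSO and 100% = wells lacking LYPLA1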
Target sequence (O75608 whole entry, looked up): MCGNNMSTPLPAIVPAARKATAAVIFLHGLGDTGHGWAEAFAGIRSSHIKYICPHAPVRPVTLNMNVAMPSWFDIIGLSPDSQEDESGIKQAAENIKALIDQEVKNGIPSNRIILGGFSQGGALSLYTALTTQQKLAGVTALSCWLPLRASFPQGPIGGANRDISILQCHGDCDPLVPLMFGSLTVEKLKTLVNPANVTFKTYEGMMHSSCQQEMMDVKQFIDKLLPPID
PAD4 FP inh – blocks human protein arginine deiminase 4. Q9UM07. recombinant PAD4, RCA probe fluorescence polarization. inhibition, % at 6.36 µM. actives 0.41% (n = 330,000). AID 485272;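 active = percent inhibition above a cutoff equal to the mean of all tested compounds plus 3 SD, cut at about 15% in these data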;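 also: 0% = PAD4 with RCA probe and DMSO and 100% = probe without PAD4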
PME-1 primary – blocks human protein phosphatase methylesterase 1 | AID 2130 | inhibition, % at 5.9 µM | actives 0.53% (n = 320,000) | recombinant PME-1, FP-Rh probe fluorescence polarization | Q9Y570;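 active = inhibition above the campaign mean of all compounds plus 3 SD, cut at about 26% in these data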;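 also: competitive labeling of PME-1 active site by serine hydrolase directed probe; 0% = PME-1 with DMSO and 100% = wells lacking PME-1 enzyme; inhibitors block probe labeling so polarization falls and inhibition rises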
LYPLA2 inh – blocks human lysophospholipase 2, a PME1 counter-screen | AID 2177 | O95372 | actives 0.38% (n = 320,000) | recombinant LYPLA2, FP-Rh probe fluorescence polarization | inhibition, % at 5.9 µM;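 active = inhibition above the screen-wide mean plus 3 SD, limit set per campaign, cut at about 26% in these data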;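 also: 0% = LYPLA2 with DMSO and 100% = wells lacking LYPLA2 enzyme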
Target sequence (O95372 whole entry, looked up): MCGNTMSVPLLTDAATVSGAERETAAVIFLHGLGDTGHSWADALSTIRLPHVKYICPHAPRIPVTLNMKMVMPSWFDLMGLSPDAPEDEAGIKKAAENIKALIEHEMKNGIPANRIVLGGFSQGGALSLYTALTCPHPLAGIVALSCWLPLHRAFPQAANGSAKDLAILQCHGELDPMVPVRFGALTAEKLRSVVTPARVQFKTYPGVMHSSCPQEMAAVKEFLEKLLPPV
GSTO1 counter – counter-screen for RBBP9 inhibitors: inhibitors of human GSTO1; P78417; recombinant GSTO1, activity-based probe fluorescence polarization; actives 1.1% (n = 300,000); inhibition, % at 5.96 µM;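 active = inhibition above the campaign mean inhibition plus 3 SD, cut at about 35% in these data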;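 also: 0% = GSTO1-1 with DMSO and 100% = wells lacking GSTO1-1 enzyme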
GSTO1 confirm – confirmation of human GSTO1 inhibitors | inhibition, % at 5.96 µM | recombinant GSTO1, probe fluorescence polarization | AID 2176 | actives 54% (n = 2,400) | shares compounds with GSTO1 counter;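 active = inhibition above the primary screen's cutoff, its mean inhibition plus 3 SD, cut at about 35% in these data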;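 also: loss of polarization as inhibitors block binding of rhodamine sulfonate ester activity probe; 0% = GSTO1 with DMSO and 100% = wells lacking GSTO1 enzyme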
GSTO1 recomb ABPP – blocks recombinant human glutathione S-transferase omega 1; AID 463110; inhibition, % at 1 µM; recombinant GSTO1, gel ABPP SE-Rh probe fluorescence; actives 30% (n = 130); shares compounds with GSTO1 counter;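 active = inhibition of the enzyme GSTO1 above about 75%, limit read from the data; inactive = inhibition below that limit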
* = called active by the depositor; nt = no result given.

SMILES	Fam108B counter	LYPLA1 inh	PAD4 FP inh	PME-1 primary	LYPLA2 inh	GSTO1 counter	GSTO1 confirm	others
COc1ccc(CNS(=O)(=O)c2ccc(F)c(C(=O)Nc3ccccc3OC)c2)cc1	-3	4	-4	2	4	2	nt
CC(=O)Oc1cc2cccc(OC(C)=O)c(=O)c2c(OC(C)=O)c1OC(C)=O	5	-4	-4	6	-1	67*	55*
O=C(Cn1cnc2ccccc2c1=O)c1ccccc1	-4	1	-3	6	8	2	nt
CC(=O)Nc1ccc(NC2=CC(=O)c3ccccc3C2=O)cc1	4	3	-9	0	9	39*	8
Cn1c(=O)c(C(=O)c2ccc(S(C)(=O)=O)c(Cl)c2Cl)c(O)c2ccccc21	1	3	1	10	6	-12	nt
S=C(Nc1ccc(N2CCOCC2)cc1)Nc1ccc2nc(-c3ccco3)c(-c3ccco3)nc2c1	18	-3	3	51*	4	50*	6
CCOC(=O)N1CCN(Cc2nc3c(c(=O)n(C)c(=O)n3C)n2CCCc2ccccc2)CC1	2	0	-5	2	5	1	nt
COc1ccc(C2(C)NC(=O)N(CC(=O)NCCC3=CCCCC3)C2=O)cc1OC (configuration not stated)	3	-5	-4	-6	-6	39*	22
COCC(=O)Nc1cc(C(=O)Nc2ccccc2)ccc1Cl	6	3	-3	1	4	4	nt
Cc1ccc(N/C=C2\C(=O)C3(C)CCC2C3(C)C)cc1C (configuration not stated)	1	0	-9	3	-1	11	nt
Cc1ccccc1OCC(=O)NC(=S)Nc1ccc(Br)c(C)n1	6	-4	-1	2	6	-5	nt
O=C1CCCc2c1sc1nc3n(c(=O)c21)CCCCC3	1	-2	0	-1	-4	-2	nt
CC(CCc1ccccc1)NC(=O)CN1CCN(Cc2ccccc2)C1=O (configuration not stated)	2	-3	-2	1	-1	1	nt
COc1cc(CNc2ccc(N3CCCC3)cc2)ccc1OCc1ccccc1F	5	-1	-12	3	9	46*	35*
O=C(CNC(=O)c1cccs1)N=Nc1c(O)[nH]c2ccc([N+](=O)[O-])cc12	4	-2	-7	0	-4	39*	25
CCNC(=S)Nc1cccc(S(=O)(=O)NC2=NCCC2)c1	-3	-5	-5	2	2	-2	nt
Cc1nnc(NC(=O)CN2CCN(Cc3ccccc3)CC2)s1	2	-2	1	0	0	46*	18
CCOC(=O)C(Cc1ccc(O)cc1)NC(=O)CCc1c[nH]c2ccccc12 (configuration not stated)	-5	0	-2	5	5	38*	5
COc1ccc(N2C3=C(CC4=C2CCCC4=O)C(=O)CCC3)cc1	4	1	7	3	4	58*	2
COC(=O)CCC(=O)OC1(C)C(=O)C=C2C=C(C3CC3)N(Cc3ccco3)C=C2C1=O (configuration not stated)	-2	4	-3	5	6	38*	17
O=C(CCl)c1cc2c3c(c1)CC(=O)N3CCC2	-2	-1	4	5	0	52*	67*
CCN(CC(=O)NCc1cccs1)C(=O)CCOc1ccccc1	nt	nt	0	nt	nt	nt	nt
CCN1C(=O)c2ccccc2S(=O)c2ccc(C(=O)NCCN(CC(C)C)CC(C)C)cc21 (configuration not stated)	-2	4	-5	0	7	-2	nt
CCCCN1C(=O)C2(NNc3ccccc3O2)c2ccccc21 (configuration not stated)	10	-9	-5	7	-6	16	nt
Cc1ccc(Nc2nc(-c3ccc(S(=O)(=O)N4CCCC4)cc3)cs2)cc1C	8	-14	-2	12	-5	-6	nt
SMILES	Fam108B counter	LYPLA1 inh	PAD4 FP inh	PME-1 primary	LYPLA2 inh	GSTO1 counter	GSTO1 confirm	others
N#Cc1nc(COc2ccccc2F)oc1NCCc1ccccc1	-3	-2	1	3	0	43*	18
CCN(CC(=O)Nc1c(F)cccc1F)C(=O)C1CCCN(C(=O)c2ccc(Cl)cc2)C1 (configuration not stated)	4	2	-2	2	-2	-2	nt
Nc1ccc(N(c2ccccc2)c2ccc(N)cc2)cc1	8	-2	-7	8	4	43*	9
O=C(O)c1ccc(N/N=C/C(Br)=C/c2ccccc2)cc1	9	0	2	4	3	64*	65*
Cc1[nH]n(-c2ccccc2)c(=O)c1C(=O)Nc1ccccc1	2	4	-6	5	1	-11	nt
CCNc1nc(NCC)n2c(SCC(=O)Nc3ccccc3C(F)(F)F)nnc2n1	0	-2	-2	-1	2	1	nt
COc1ccc(-n2nc(C(=O)NCC(=O)NCCC3=CCCCC3)c3ccccc3c2=O)cc1	-2	-2	0	-1	-1	4	nt
CN(C)CCN[C@H]1CCC2C3CC=C4C[C@@H](O)CC[C@]4(C)C3CC[C@@]21C (some centres not stated)	nt	nt	-3	nt	nt	nt	nt
CC1Oc2cc3oc4c(O)c(O)ccc4c(=O)c3c(O)c2C1(C)C (configuration not stated)	-11	-20	-2	5	-26	45*	6
CC(NC(=O)Nc1ccc(F)cc1)c1ccc2c(c1)OCO2 (configuration not stated)	-4	6	-1	4	3	0	nt
COc1ccccc1N(CC1CO1)S(=O)(=O)c1ccc(C)cc1 (configuration not stated)	2	1	1	-2	3	75*	83*	GSTO1 recomb ABPP=41
Cc1ccc(CSc2nnc3ccc(-c4ccncc4)nn23)cc1	1	-2	0	2	-2	1	nt
Cc1nc(C(=O)NC2CCOCC2)sc1C1(C)CC(c2ccccc2)=NO1 (configuration not stated)	4	3	-3	1	8	3	nt
COc1ccc(C(=O)Nc2ccc3c(c2)C(=O)c2ccccc2C3=O)cc1OC	1	-3	0	-2	-1	4	nt
O=P(O)(Cc1ccccc1)Cc1ccccc1	8	-1	1	-8	-2	47*	3
Cc1ccc(NC(=O)COC(=O)CCc2ccc(S(=O)(=O)N3CCOCC3)cc2)cc1F	0	-2	-4	-6	-2	40*	4
